AmpC inh no detg: qHTS Inhibitors of AmpC Beta-Lactamase (assay without detergent). AmpC nitrocefin hydrolysis, absorbance 480 nm, 0.0001% Triton. Potency, µM (series often up to 57.1 µM), inactives show top-dose activity change, negative = inhibition, hits mostly inhibitors. 330,000 tested, 0.52% active. AID 485341, 2010;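 note: plate controls were no compound for no effect and no enzyme for full effect; nearly all actives have a fitted effect of over 20% in size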
Target sequence (P00811 whole entry, looked up): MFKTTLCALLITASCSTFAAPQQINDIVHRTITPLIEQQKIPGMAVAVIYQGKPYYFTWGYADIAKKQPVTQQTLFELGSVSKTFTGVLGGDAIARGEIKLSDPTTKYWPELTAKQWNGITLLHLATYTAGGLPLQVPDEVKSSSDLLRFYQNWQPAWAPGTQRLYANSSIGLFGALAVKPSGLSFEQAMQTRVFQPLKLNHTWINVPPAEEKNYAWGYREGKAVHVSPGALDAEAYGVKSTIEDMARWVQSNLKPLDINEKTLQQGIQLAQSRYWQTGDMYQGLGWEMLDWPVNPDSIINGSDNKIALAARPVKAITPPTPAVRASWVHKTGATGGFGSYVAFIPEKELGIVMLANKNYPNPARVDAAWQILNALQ
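AmpC (5.3 nM in the dispensed reagent) in 20 mM phosphate pH 7.0 with 0.01% (detergent screen) or 0.0001% Triton X-100 was preincubated with compounds for 15 min at room temperature. Nitrocefin was then added from an 800 uM solution, and hydrolysis was followed at 480 nm.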
AMA1-RON2 inh: qHTS for Inhibitors of AMA1-RON; Towards Development of Antimalarial Drug Lead: Primary Screen | AID 720542, 2013 | AlphaScreen AMA1-biotinylated RON2 peptide binding | Potency, µM (doses to about 58.2 µM), inactives show at the highest dose activity change, negative = inhibition, most hits filed as inhibitors | Plasmodium falciparum AMA1 (3D7) - RON2 peptide interaction | 360,000 tested, 0.2% active;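 note: 0% = vehicle wells and -100% = peptide control; nearly all actives have a fitted effect of over 45% in size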
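AMA1 (3D7) with his tag at 25 nM final met compounds first, then biotinylated RON2 peptide at 25 nM; detection used donor plus acceptor beads, 10 µg/mL apiece, read by AlphaScreen after 30 min at room temperature.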
HCV inh: qHTS Assay for Inhibitors of Hepatitis C Virus (HCV) | Huh7.5.1 HCVcc-Cre infection, luciferase reporter, 44 h | Potency, µM (titrated, usually from 41.8 µM), for the others: at the highest dose activity change, negative = inhibition, hits mostly inhibitors | 340,000 tested, 3.4% active
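Reporter virus HCVcc-Cre (~0.5 moi) infects cells exposed to compound; seeding density 1,000 cells/well with 4 h settling beforehand. Luminescence, 15 sec read, taken 44 h post-infection following a 15 min RT substrate incubation.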
Pf growth 48h: Primary qHTS for delayed death inhibitors of the malarial parasite plastid, 48 hour incubation; P. falciparum luciferase growth in erythrocytes, 48 h; Potency, µM (doses to about 28.7 µM), for inactives: at the top dose activity change, negative = inhibition, usual class: inhibitors; 310,000 tested, 5.9% active; AID 504832, 2011
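Read-out is firefly luciferase luminescence from an integrated reporter in P. falciparum, so falling signal marks reduced parasite growth. Infected erythrocytes were at 2% hematocrit and 0.1% parasitemia (final) in Albumax-supplemented RPMI 1640.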
Pf growth 96h: Primary qHTS for delayed death inhibitors of the malarial parasite plastid, 96 hour incubation | P. falciparum luciferase reporter growth, 96 h | Potency, µM (highest dose often 28.7 µM), for inactives: at the highest dose activity change, negative = inhibition, actives largely listed as inhibitors | 320,000 tested, 6.9% active | AID 504834, 2011
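Luminescence readout: decreased luciferase signal marks inhibited growth of reporter-expressing P. falciparum in infected red cells (2% hematocrit, 0.05% parasitemia final), exposed to compound two generations (96 h, 37 C, 5% CO2).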
AmpC inh detg: qHTS Inhibitors of AmpC Beta-Lactamase (assay with detergent); P00811; AmpC hydrolysis of nitrocefin, absorbance 480 nm, 0.01% Triton; Potency, µM (highest dose often 114 µM), without a hit: top-dose activity change, negative = inhibition, hits mostly inhibitors; 370,000 tested, 0.041% active;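 note: 0% = no-compound wells and -100% = no-enzyme wells; nearly all actives have a fitted effect of over 25% in size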
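20 mM phosphate pH 7.0 + 0.01% (detergent screen) or 0.0001% Triton X-100; 5.3 nM AmpC reagent; cpd preinc 15 min RT; nitrocefin (800 uM stock) to start; A480 q20 s × 4 min; Activity was normalised to no-enzyme and no-compound control wells.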
Starred values were filed as active, the others as inactive; ? = inconclusive; nt = no result given; [ ] = dose if it differs, or a comment. Compounds with a hit are over-represented: about 11% of the library has one in this group of screens. Calls come from the whole dose curve; as a rule, active = well fitted curve in the direction sought with a large enough effect; inconclusive = small, poorly fitted or top-dose-only effect, or another doubt; inactive = no such curve, though single readings can be large; an effect the other way counts as inactive or inconclusive. Unless noted, % is set by controls: 0 for no effect and ±100 for the full control effect; potency is the fitted concentration of half-maximal effect.

SMILES	AmpC inh no detg	AMA1-RON2 inh	HCV inh	Pf growth 48h	Pf growth 96h	AmpC inh detg
Cc1ccc(N/N=C2\CC(=O)c3ccccc32)cc1Cl	-52.9%	nt	nt	4.65µM*	2.94µM*	3.8%
Cc1c(Cl)cccc1NC(=O)CSc1ncnc2c1sc1ccccc12	nt	nt	nt	nt	nt	-7.3%
COc1cccc(CCNC(=O)c2cc(COc3cccc(OC)c3)on2)c1	nt	7.8%	nt	nt	nt	nt
CC1(C)OC[C@@H]2O[C@@]3(C(=O)O)OC(C)(C)O[C@@H]3[C@@H]2O1	nt	nt	nt	3.9%	-13.5%	nt
C=CCNc1cc(C(F)(F)F)nc(-c2ccccn2)n1	-3.5%	20.3%	-3.2%	6.57µM*	4.15µM*	-1.7%
C=CCSc1nc2ccccc2n1C(=O)/C=C/c1ccc(OC)c(OC)c1	-12.2%	0.3%	?	?	26.6%	-11.9%
CC(C)=CCC1=C(OCC(=O)O)C(=O)c2ccccc2C1=O	-34.5%	-2.0%	-5.5%	13.1µM*	2.94µM*	8.3%
Cc1nn(-c2ccccc2)c(N)c1N=Nc1ccc2ccccc2c1	22.6%	22.4µM*	-29.4%	86.9%	91.5%	-6.2%
CCOc1ccc(CCNC(=O)CS(=O)(=O)Cc2nc(-c3cccc(Cl)c3)oc2C)cc1	nt	nt	nt	nt	nt	6.2%
O=C(CN1C(=O)COc2ccc(S(=O)(=O)N3CCOCC3)cc21)N1CCN(c2ccccc2F)CC1	nt	nt	nt	nt	nt	-7.2%
Nc1c(C(=O)NCc2ccco2)c2nc3ccccc3nc2n1CCc1ccccc1	20.1%	56.8%	?	?	-100.2%	?
CCC(C(=O)NCc1ccco1)N(C(=O)CNS(=O)(=O)c1ccc(C)cc1)c1ccccc1OC (stereo not drawn)	5.8%	-25.1%	21.5%	4.15µM*	20.5%	-10.8%
COc1cccc2cc(-c3csc(-c4ccc(Cl)cc4)n3)c(=O)oc12	nt	nt	nt	nt	nt	-6.3%
Cc1ccnc(NS(=O)(=O)c2ccc(-n3cccn3)cc2)c1	-3.1%	-2.5%	7.2%	47.5%	10.4µM*	8.3%
C=CCSc1nc(N)c(C(=O)Nc2ccccc2)cc1C#N	-35.3%	2.2%	3.55µM*	nt	7.0%	-5.8%
Cc1cc(OC(C)C(=O)N2CCN(c3ccccc3)CC2)c2c(C)c(C)c(=O)oc2c1 (stereo not drawn)	-3.3%	6.7%	?	9.28µM*	13.1µM*	-6.2%
Cc1cccc(C)c1OCC(=O)NNC(=S)NC(=O)C1CC1	-21.7%	146.0%	?	?	10.4µM*	-9.7%
Cc1cccc(NS(=O)(=O)c2cccc(C(=O)N3CCN(S(=O)(=O)c4ccccc4)CC3)c2)c1	-2.4%	-12.9%	?	?	11.7µM*	-0.8%
CCOC(=O)c1sc(=S)n(-c2cccc(C(F)(F)F)c2)c1SC	-15.2%	-0.1%	-12.1%	?	?	-10.8%
CCC(Sc1nc(-c2ccccc2F)nc2c1Cc1c(CO)cnc(C)c1O2)C(=O)Nc1cc(C)ccc1C (stereo not drawn)	nt	nt	nt	nt	nt	-4.6%
Cc1ccc(C(=O)N/C(=C/c2ccc(-c3cccc([N+](=O)[O-])c3)o2)C(=O)NC(C)(C)C)cc1	-31.7%	0.8%	?	-4.0%	67.4%	-10.9%
CC(=O)NC(CCC(=O)O)C(=O)O (stereo not drawn)	nt	8.0%	20.5%	nt	nt	nt
Cc1ccc(OCc2cc(C(=O)N(C)Cc3cnn(-c4ccccc4C)c3)no2)cn1	126.5%	10.7%	11.2µM*	6.6%	?	-5.7%
O=S(=O)(/N=C(/Nc1cccc2ccccc12)c1ccccc1)c1ccccc1	-39.8%	-3.1%	2.6%	?	155.2%	-2.9%
N#CC1(NC(=O)CSc2nnc(Nc3ccccc3F)s2)CCCC1	-27.8%	6.5%[11.6 µM]	4.8%	?	11.7µM*	-7.3%
SMILES	AmpC inh no detg	AMA1-RON2 inh	HCV inh	Pf growth 48h	Pf growth 96h	AmpC inh detg
COc1ccccc1CC1(C)NC(=O)N(CC(=O)N2CC(C)OC(C)C2)C1=O (stereo not drawn)	-16.2%	-13.6%	17.3%	6.3%	0.522µM*	-10.4%
COc1ccc(OC)c(C(c2nnnn2C2CCCC2)N2CCc3ccccc3C2)c1 (stereo not drawn)	-3.3%	-12.5%	11.2µM*	2.94µM*	23.8%	6.9%
Cc1ccc2onc(CNC(=O)Nc3ccccc3C#N)c2c1	nt	nt	nt	nt	nt	-10.5%
CCCCn1c2ccc(F)cc2c2nnc(SCCN(CC)CC)nc21	nt	nt	nt	nt	nt	-0.7%
Cc1ccc(OCCCNCCO)c(Br)c1	16.2%	15.7%	?	nt	?	-14.3%
O=[N+]([O-])c1ccc(CN2CCN(c3ccc(Cl)cc3)CC2)o1	-5.9%	?	4.0%	2.7%	-25.2%	?
CCN1CCN(CCCNC(=O)c2ccc3c(c2)NC(=O)c2ccccc2S3)CC1	3.98µM*	8.3%	10µM*	14.7µM*	8.28µM*	1.2%
CC(C)C[C@H]1CN=C(Nc2ccccc2)N1CCc1cccc(F)c1	-7.3%	0.0%	?	nt	nt	nt
COc1cc(OC)cc(C(=O)N[C@H](C(=O)NC23CC4CC(CC(C4)C2)C3)C(C)C)c1	-21.1%	2.0%	2.4%	10.4µM*	nt	-3.4%
Cc1cc(C)nc(NC(=S)NC(=O)c2ccccc2)n1	-17.5%	38.2%	3.5%	15.1%	0.928µM*	?
COc1ccc(/C=C2\SC(=Nc3ccccc3)NC2=O)cc1	-20.2%	nt	nt	?	?	-7.4%
CCCCCn1c(=O)[nH]c2cc(C(=O)NCc3ccc(OC)cc3)ccc2c1=O	nt	nt	nt	nt	nt	2.3%
COc1cc(C(CC(=O)N2CCN(c3ccccc3)CC2)c2c(OC)cc(OC)c3ccc(=O)oc23)cc(OC)c1OC (stereo not drawn)	200.4%	0.0%	?	5.86µM*	4.65µM*	-4.0%
COc1cccc(C2C3=C(N=c4s/c(=C\c5ccc(O)cc5)c(=O)n42)c2ccccc2CC3)c1OC (stereo not drawn)	-30.3%	5.2%	-9.3%	?	13.1µM*	-8.8%
CCN1CCN(CCNC(=O)c2ccc3c(c2)N(Cc2ccc(F)cc2)C(=O)c2ccccc2S3=O)CC1 (stereo not drawn)	91.8%	-2.1%	?	10.4µM*	10.5%	-0.7%
O=C(NC1CCCCC1)C(c1ccc(F)cc1)N(Cc1ccco1)C(=O)Cn1nnc2ccccc21 (stereo not drawn)	-16.5%	-2.1%	6.1%	-20.1%	nt	2.2%
C1=C(c2c[nH]c3ccccc23)CCNC1	4.8%	nt	nt	9.28µM*	5.9%	?
Cc1nc2nc(NC(=O)c3ccc(Cl)cc3)[nH]n2c(=O)c1Cc1ccccc1	nt	nt	nt	nt	nt	22.5%
NSc1nc(N)c2nc(-c3ccccc3)c(-c3ccccc3)nc2n1	-50.1%	0.0%	-10.0%	-6.5%	?	-9.8%
